Source: PubChem BioAssay
This is a sample that favours compounds with a hit; in the whole collection about 5.7% have one here.
KB-V1 cytotox: KB-V1 MDR subline cytotoxicity. 400,000 tested, 3.4% active. Potency, µM (series often up to 46.1 µM), most hits filed as cytotoxic. KB-V1 MDR cells viability, CellTiter-Glo, 72 h; also: nearly all actives have a fitted effect of over 60% in size
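Compound-treated KB-V1 multidrug-resistant cells, 72 h, 37 degrees C; viability by CellTiter-Glo. Fitted qHTS curves give the values.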
HT1080 IDH1KD tx: kills HT-1080 cells with IDH1 knockdown; Potency, µM (doses to about 46.1 µM), for inactives: at the top dose activity, negative = toxicity, usual class: cytotoxic; 360,000 tested, 2% active; HT-1080 IDH1 knockdown viability, ATP luminescence, 48 h;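 also: 0% = DMSO wells and -100% = cell-free medium wells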
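In this qHTS, HT-1080 cells depleted of IDH1 are exposed for 48 h at 37 °C to compound titrations. Toxicity is scored from CellTiter-Glo luminescence, with DMSO as full viability and medium alone as none.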
HT1080NT lethal: kills 2HG-producing HT-1080-NT fibrosarcoma cells. HT-1080-NT fibrosarcoma viability, CellTiter-Glo ATP luminescence, 48 h. Potency, µM (top dose mostly 46.1 µM), for the others: at the highest dose activity, negative = less viability, most hits filed as cytotoxic. 360,000 tested, 1.6% active;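 also: NT is the 2HG producing partner of a matched IDH1 knockdown line; 0% = DMSO-treated cells and -100% = media-only wells without cells; nearly all actives have a fitted effect of over 55% in size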
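Compounds were tested in concentration-response format on HT-1080-NT cells for 48 hours at 37 degrees C. Cell viability came from CellTiter-Glo luminescence; curves were classified by r2, response magnitude and activity.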
KB-3-1 cytotox: kills parental KB-3-1 adenocarcinoma cells. KB-3-1 viability, CellTiter-Glo ATP luminescence, 72 h. Potency, µM (series often up to 46.1 µM), most hits filed as cytotoxic. AID 1347075. 400,000 tested, 1.4% active; also: nearly all actives have a fitted effect of over 60% in size
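72 h, 37 °C compound treatment of KB-3-1 parental cells; CellTiter-Glo added, 10 min, luminescence read. Data corrected against DMSO-only plates and normalized before curve fitting.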
The depositor's hits bear a star; i = inactive; ? = inconclusive; . = no result shown; [ ] = another dose, or the depositor's remark. Calls follow the shape of the dose curve; as a rule, active = well fitted curve in the direction sought with a large enough effect; inconclusive = small, poorly fitted or top-dose-only effect, or another doubt; inactive = no such curve, though single readings can be large; an effect the other way counts as inactive or inconclusive. Unless noted, % is scaled to controls: 0 for no effect and ±100 for the full control effect; potency is read from the fitted curve at half-maximal effect.

SMILES	KB-V1 cytotox	HT1080 IDH1KD tx	HT1080NT lethal	KB-3-1 cytotox
CCc1sc(C(=O)Nc2cccc(C(C)=O)c2)cc1C	21µM*	3%	8%	i
CCOc1ccc(CNC(=O)CSc2nnc(C)c3c(C)n(-c4ccc(Cl)cc4)nc23)cc1	i	.	.	i
Cc1cccc(NC(=O)c2ccc(Cl)c(S(=O)(=O)N3CCc4ccccc43)c2)n1	i	?	-20%	?
C=CCn1c(COc2ccc(OC)cc2)nnc1SCn1nnc2ccccc2c1=O	21µM*	-1%	-7%	i
COc1ccc(Nc2ncnc3onc(C)c23)c(OC)c1	i	.	.	i
CCCCCCCn1c(=O)c(C(=O)OC)c(N)c2ccccc21	15µM*	?	?	i
CN1CCN(c2nc3c(=O)[nH]c(N)nc3n2C2OC(CO)C(O)C2O)CC1 (stereo unspecified)	i	.	.	i
COc1ccccc1NC(=O)C(C)OC(=O)C1CCN(S(=O)(=O)c2ccc(C)c(C)c2)CC1 (stereo unspecified)	7.3µM*	-1%	-1%	i
CSc1nc(Nc2ccc(C)cc2C)cc(-c2ccccc2)n1	i	.	.	i
COc1ccc(OC)c(-c2csc(N(Cc3ccco3)C(=O)c3ccco3)n2)c1	i	?	-4%	i
CCOC(=O)c1ccc(-c2csc(NC(=O)CN3CCC(C)CC3)n2)cc1	i	?	26µM*	i
COc1cc(Cl)c(C)cc1NC(=O)CSCC#N	i	-29%	10µM*	i
COc1cc(/C=C(/C(=O)O)c2ccc(-c3ccccc3)cc2)cc(OC)c1OC	?	9.2µM*	?	?
CN1CCN(c2ccc(CNC(=O)C3(C)Cc4c(-c5ccccc5)ccnc4O3)cc2)CC1 (stereo unspecified)	i	-16%	-8%	i
Cc1cc(C)n(-c2nc(Nc3ccccc3C(F)(F)F)nc(-n3nc(C)cc3C)n2)n1	0.92µM*	?	9.2µM*	i
CCn1c(CCNC(=O)c2ccc(Cl)c(Cl)c2)nnc1SCCOc1ccc(OC)cc1	5.8µM*	?	?	21µM*
COc1ccc(CSc2nnnn2-c2ccccc2)cc1	i	1%	3%	i
CC(=O)Nc1ccc(OC2=NS(=O)(=O)c3ccccc32)cc1	i	.	.	i
O=C(NCCCN=C1NS(=O)(=O)c2ccccc21)c1ccc(S(=O)(=O)N2CCCCC2)cc1	i	?	?	21µM*
Cc1cc(O)c(C(c2ccccc2)N2CCN(c3ccccc3)CC2)c(=O)n1Cc1ccco1 (stereo unspecified)	i	.	.	i
O=C(CN1CCN(Cc2ccccc2Cl)C1=O)NCc1ccccc1Cl	i	.	.	i
O=C(c1[nH]c(C(F)(F)F)nc1-c1ccccc1)N1CCN(c2ccccn2)CC1	?	23µM*	?	?
CCOc1ccc(NC(=O)[C@@H]2CCCN2C(=O)c2cccs2)cc1S(=O)(=O)N1CCCCC1	9.2µM*	16%	2%	i
CCCCCC(=O)NNC(=O)c1c(O)c2ccccc2n(CC)c1=O	23µM*	-14%	-8%	?
Cc1ccc(N(C(=O)c2cccc(C)c2)S(=O)(=O)c2ccc(Cl)cc2)cc1	i	.	.	i
SMILES	KB-V1 cytotox	HT1080 IDH1KD tx	HT1080NT lethal	KB-3-1 cytotox
CCC12CN3CC(C)(CN(C1)C3c1c[nH]c3ccccc13)C2=O (stereo unspecified)	i	.	.	i
COc1ccc(OCCn2c(=N)n(CCO)c3ccccc32)cc1	i	-10%	-5%	i
O=C(Nc1ccc(Cl)cc1C(F)(F)F)C(Sc1nnc(-c2cccs2)o1)c1ccccc1 (stereo unspecified)	15µM*	10µM*	?	?
COc1cc2c(cc1OC)C(C)N(C(=O)c1cccs1)CC2 (stereo unspecified)	?	-13%	-11%	i
CCC(=O)/C=C1\Sc2ccc(OC)cc2N1CCO	?	26%	?	i
COc1cc(Br)c(C2CC(=O)Nc3cc(OC)c(OC)c(OC)c32)cc1OC (stereo unspecified)	i	.	.	i
COc1ccc(S(=O)(=O)c2c(C)c(NS(=O)(=O)c3ccccc3)cc(C)c2O)cc1	?	-24%	-22%	i
Cc1cccc2c1-c1sc(C(=O)NCCCN3CCC(C)CC3)cc1CO2	i	?	?	?
Cn1c(=O)n(C)c2cc(N3CCCCC3)c(NC(=O)c3ccc(Cl)cc3)cc21	?	.	.	i
CCN(CC)S(=O)(=O)c1ccc(N2CCN(C)CC2)c(NC(=O)Nc2ccc(C)cc2)c1	i	21µM*	8.2µM*	i
CCOC(=O)C/C(=N\Nc1ncnc2ccccc12)c1ccccc1	16µM*	1%	-18%	i
Oc1ccccc1N=Nc1ccccc1O	?	?	?	7.3µM*
CCCC(=O)NCC1(N(C)C)CCCCC1	i	.	.	?
CCCCn1c(SCC(=O)N2CCCc3ccccc32)nc2c1c(=O)n(C)c(=O)n2C	?	7%	5%	i
CCOc1ccccc1Oc1c(C)oc2cc(OC(=O)N3CCOCC3)ccc2c1=O	23µM*	5%	-1%	i
COc1ccc(-c2nc(-n3c(C)c(C(C)=O)c(C(C)=O)c3C)sc2C)cc1OC	15µM*	6%	7%	i
CCSc1nnc(NC(=O)CSc2nc3c(c(=O)n2C)SC(C)C3)s1 (stereo unspecified)	2.9µM*	1%	20%	i
c1ccc(-c2nnc3sc(CN4CCC5(CC4)OCCO5)cn23)cc1	21µM*	-17%	-13%	i
O=C(NCCN1CCC(n2c(=O)[nH]c3ccccc32)CC1)c1ccc(OC(F)(F)F)cc1	i	?	?	i
COc1ccc(S(=O)(=O)N2CCN(C(=O)c3c(C)nn(-c4ccccc4)c3C)CC2)cc1	13µM*	0%	-1%	i
Cn1c(N2CCN(S(=O)(=O)c3ccc(F)cc3)CC2)nc2ccccc21	?	-20%	-17%	i
CC[C@]12c3[nH]c4ccc(OC)cc4c3CCN1C(=O)C(CC(=O)NCC13CC4CC(CC(C4)C1)C3)C[C@@H]2C(=O)N1CCN(C(=O)c2ccco2)CC1 (stereo partly specified)	i	?	-29%	i
O=S(=O)(N/N=C/c1cn(Cc2ccccc2)c2ccccc12)c1ccccc1	21µM*	-24%	-12%	?
CC1(C)SC(=S)N(Cc2ccc3c(c2)OCO3)C1N(O)C(=O)NC1CCCCC1 (stereo unspecified)	15µM*	0%[9.24 µM]	-2%	?
c1ccc(CCNc2ccnc3cc4ccccc4cc23)cc1	8.2µM*	21µM*	18µM*	18µM*
CC(C)OCCCNC(=O)CCCN1C(=O)CCn2nc(-c3cccn3C)cc21	i	.	.	i
